An excerpt weighted towards active compounds, which were near 14% of everything screened.
LmPK inh = qHTS Assay for Inhibitors of Leishmania Mexicana Pyruvate Kinase (LmPK) | Q27686 | purified LmPK, Kinase-Glo ATP luminescence, 1 h | Potency, µM (doses to about 57.5 µM), without a hit: top-dose activity change, negative = inhibition, hits mostly inhibitors | actives 0.37% (n = 290,000) | AID 1721, 2009; note: potency is the fitted concentration of half-maximal effect; % is set by controls: 0 for no effect and ±100 for the full control effect
Target sequence (Q27686 whole entry, looked up): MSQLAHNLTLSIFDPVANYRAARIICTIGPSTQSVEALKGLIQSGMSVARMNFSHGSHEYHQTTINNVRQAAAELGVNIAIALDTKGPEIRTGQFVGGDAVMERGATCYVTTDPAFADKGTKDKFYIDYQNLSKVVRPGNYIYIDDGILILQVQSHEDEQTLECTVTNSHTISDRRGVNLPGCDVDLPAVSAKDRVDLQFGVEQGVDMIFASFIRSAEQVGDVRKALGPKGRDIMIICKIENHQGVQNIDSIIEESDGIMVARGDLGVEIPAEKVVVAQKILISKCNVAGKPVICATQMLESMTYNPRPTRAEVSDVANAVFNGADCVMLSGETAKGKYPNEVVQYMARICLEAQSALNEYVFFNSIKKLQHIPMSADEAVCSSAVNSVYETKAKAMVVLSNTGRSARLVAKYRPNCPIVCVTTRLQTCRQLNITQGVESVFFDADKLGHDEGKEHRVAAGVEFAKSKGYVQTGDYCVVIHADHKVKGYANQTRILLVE
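In 50 mM imidazole pH 7.2 with 7 mM MgCl2, LmPK (0.1 nM) turned over PEP (0.5 mM) and ADP (0.1 mM) for 1 h at room temperature. Luciferase read-out of ATP.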
Cycloheximide cs = Cycloheximide Counterscreen for Small Molecule Inhibitors of Shiga Toxin; max response, %; AID 2314, 2010; actives 12% (n = 300,000); cell reporter, cycloheximide protein synthesis inhibition counterscreen; in the data active = max response mostly above about 13%, no sharp cut-off; inactive = mostly below about 14%; note: read at 38.3 µM for the half of the compounds with a filed dose; 0% is about no effect
Shiga toxin inh = A qHTS for Small Molecule Inhibitors of Shiga Toxin; Vero cells, Shiga toxin protein synthesis inhibition reporter; inhibition, % at 38.7 µM; actives 9.2% (n = 290,000); in the data active = inhibition mostly above about 28%, no sharp cut-off; inactive = mostly below about 43%; note: 0% is about no effect
FBPA Giardia inh = qHTS Assay for Inhibitors of Fructose-1,6-bisphosphate Aldolase from Giardia Lamblia. A8B2U2. purified Giardia FBPA. Potency, µM (doses to about 59.6 µM), for inactives: top-dose activity, negative = inhibition, actives largely listed as inhibitors. actives 0.71% (n = 290,000). AID 2451, 2010; note: potency is the fitted concentration of half-maximal effect; % is set by controls: 0 for no effect and ±100 for the full control effect; nearly all actives have a fitted effect of over 55% in size
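40 nM FBPA preincubated 10 min at RT with compound (up to 57.5 uM final), then substrate plus GAPDH/TPI/NAD/arsenate coupling and diaphorase/resazurin added. Fluorescence read after 20 min at RT, 525/598 nm.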
NS1 function inh = qHTS Assay for Inhibitors of Influenza NS1 Protein Function | Potency, µM (top dose mostly 46.1 µM), for the others: at the top dose activity, positive = more growth | actives 0.4% (n = 270,000); calls by dose curve; note: potency is the fitted concentration of half-maximal effect; actives are rising curves; nearly all actives have a fitted effect of over 50% in size
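In this qHTS, NS1 from influenza A is expressed in budding yeast, where it slows growth. Cells are switched from glucose to 2% galactose medium (pH 6.0, -URA), treated with compound, and growth recovery is read at OD600.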
* marks the source's active call; other numbers are inactive results; [ ] = dose if it differs, or a comment. Unless noted, calls come from the whole dose curve; as a rule, active = well fitted curve in the direction sought with a large enough effect; inconclusive = small, poorly fitted or top-dose-only effect, or another doubt; inactive = no such curve, though single readings can be large; an effect the other way counts as inactive or inconclusive.

What do the screens show for `Cc1ccc(NC(=S)N2CCN(c3ccccc3F)CC2)c(C)c1`?
LmPK inh: 0.3%; Cycloheximide cs: 0.8; Shiga toxin inh: -5.4; FBPA Giardia inh: 6.3%; NS1 function inh: 12.4%

Results for COC(=O)Cc1ccc(NC(=O)c2ccccc2Br)cc1 ?
LmPK inh: -7.8%; Cycloheximide cs: 15.1*; Shiga toxin inh: 50.2; FBPA Giardia inh: -11.3%; NS1 function inh: -0.9%

Results for O=C(CSc1nnc(CNC(=O)c2ccccc2F)o1)NC1CCCC1 ?
LmPK inh: -5.5%; Cycloheximide cs: 2.0; Shiga toxin inh: 18.2; NS1 function inh: 4.0%

What do the screens show for `N/C(=N\OC(=O)CCCc1ccccc1)c1ccccc1Cl`?
LmPK inh: -8.3%; Cycloheximide cs: 32.7*; Shiga toxin inh: 48.1; NS1 function inh: -30.8%

How did NC(=O)COc1ccc(NC(=O)OCc2ccccc2)cc1 do in these assays?
LmPK inh: -0.8%; Cycloheximide cs: 23.6*; Shiga toxin inh: 35.7*; FBPA Giardia inh: 3.4%; NS1 function inh: -9.0%

Results for O=C(Nc1nc2c(F)cc(F)cc2s1)C1CC(=O)N(Cc2ccco2)C1 (stereo unspecified) ?
LmPK inh: 3.6%; Cycloheximide cs: 23.9*; Shiga toxin inh: 47.1; FBPA Giardia inh: -21.6%; NS1 function inh: -1.3%

What do the screens show for `Cc1cc(C)c2nc(NC(=O)c3cc(C)on3)sc2c1`?
LmPK inh: -12.7%; Cycloheximide cs: 22.1*; Shiga toxin inh: 20.6; FBPA Giardia inh: 2.2%; NS1 function inh: -14.1%

How did O=C(/C=C/c1ccc2c(c1)OCO2)c1ccccc1 do in these assays?
FBPA Giardia inh: 4.6%

What do the screens show for `O=C(NC1CC(=O)c2sccc21)c1ccc(Cl)cc1Cl` (stereo unspecified)?
LmPK inh: -6.7%; Cycloheximide cs: 31.5*; Shiga toxin inh: 33.4; FBPA Giardia inh: 2.2%; NS1 function inh: -4.6%

What do the screens show for `COc1cc(OC)cc(-c2sc3ccccc3c(=O)c2I)c1`?
Cycloheximide cs: 11.9; Shiga toxin inh: inactive; FBPA Giardia inh: -9.4%

How did Cc1ccc(C(=O)CC(=O)c2ccc(C(C)(C)C)cc2)cc1 do in these assays?
LmPK inh: -5.9%; Cycloheximide cs: 7.9; Shiga toxin inh: 5.9; FBPA Giardia inh: 0.5%; NS1 function inh: 1.3%

How did CCCCNC(=O)CSc1nc2ccc(N3CCOCC3)cc2c(=O)n1CCc1ccccc1 do in these assays?
LmPK inh: 5.7%; Cycloheximide cs: 2.0; Shiga toxin inh: -2.0; FBPA Giardia inh: inconclusive; NS1 function inh: 12.9%

What do the screens show for `O=C(/C=C1\NC2(CCCC2)Cc2ccccc21)C(=O)N/N=C/c1ccccc1O`?
LmPK inh: -5.0%; Cycloheximide cs: 23.0*; Shiga toxin inh: 31.4; FBPA Giardia inh: 6.5%; NS1 function inh: inconclusive

Results for O=C(/C=C/c1ccc2c(c1)OCO2)Nc1nncs1 ?
LmPK inh: -19.5%; Cycloheximide cs: 29.6*; Shiga toxin inh: 44.6*; FBPA Giardia inh: 8.5%; NS1 function inh: -1.0%

Results for O=C(CNC(=O)c1ccccc1F)NCc1cccnc1 ?
LmPK inh: 1.2%; Cycloheximide cs: -2.4; Shiga toxin inh: -6.4; FBPA Giardia inh: -3.7%; NS1 function inh: -45.9%

Results for O=C(Nc1ccc(Br)cn1)c1cccc(-c2cc3ccccc3oc2=O)c1 ?
LmPK inh: -1.9%; Cycloheximide cs: 41.0*; Shiga toxin inh: 49.4*; FBPA Giardia inh: 1.6%; NS1 function inh: 13.3%

What do the screens show for `O=C(CN1CCOCC1)Nc1ccc(OC(F)(F)F)cc1`?
LmPK inh: 2.9%; Cycloheximide cs: 20.9*; Shiga toxin inh: 27.9; FBPA Giardia inh: inconclusive; NS1 function inh: 6.5%

Results for COc1cccc(NC(=O)N2CCCc3ccccc32)c1 ?
LmPK inh: 2.1%; Cycloheximide cs: 47.5*; Shiga toxin inh: 72.6*; FBPA Giardia inh: -10.1%; NS1 function inh: 3.1%

What do the screens show for `N#Cc1c(OCC(=O)c2ccccc2)nc2c(c1-c1ccco1)CCc1ccccc1-2`?
LmPK inh: -0.1%; Cycloheximide cs: -2.6; Shiga toxin inh: 17.8; FBPA Giardia inh: -14.2%; NS1 function inh: 3.8%

How did CC(CC(=O)NCc1ccc(F)cc1)c1ccccc1 (stereo unspecified) do in these assays?
LmPK inh: -0.3%; Cycloheximide cs: 9.2; Shiga toxin inh: -4.9; FBPA Giardia inh: -1.5%; NS1 function inh: -1.6%

What do the screens show for `O=C(Nc1ccccn1)c1ccc(Cl)c([N+](=O)[O-])c1`?
LmPK inh: -4.3%; Cycloheximide cs: 20.0*; Shiga toxin inh: 64.3*; FBPA Giardia inh: -9.7%; NS1 function inh: -2.7%

How did CC(=O)Nc1ccc(NC(=O)CSc2nccn2Cc2ccccc2)cc1 do in these assays?
LmPK inh: 1.1%; Cycloheximide cs: 8.8; Shiga toxin inh: 5.4; FBPA Giardia inh: 7.7%; NS1 function inh: -1.6%

How did O=C(CSc1nc2ccccc2o1)N1CCOCC1 do in these assays?
LmPK inh: -3.0%; Cycloheximide cs: 27.0*; Shiga toxin inh: 41.9*; FBPA Giardia inh: -19.3%; NS1 function inh: 2.3%

What do the screens show for `O=C(NNS(=O)(=O)c1ccccc1)Nc1ccc(F)cc1`?
LmPK inh: 1.2%; Cycloheximide cs: -2.5; Shiga toxin inh: -6.9; NS1 function inh: -1.1%

What do the screens show for `CCOc1ccccc1CN1CCNC(=O)C1CC(=O)NCc1cc(C)n(C)n1` (stereo unspecified)?
LmPK inh: -0.5%; Cycloheximide cs: -2.3; Shiga toxin inh: 7.5; NS1 function inh: 4.5%

Results for Cc1ccccc1C(=O)O/N=C(\N)c1ccc([N+](=O)[O-])cc1 ?
LmPK inh: -2.0%; Cycloheximide cs: 31.8*; FBPA Giardia inh: -0.9%; NS1 function inh: -8.2%

Results for COc1ccccc1NC(=O)c1[nH]c(C)c(C(C)=O)c1C ?
LmPK inh: 0.8%; Cycloheximide cs: -2.3; Shiga toxin inh: 18.0; FBPA Giardia inh: -6.3%; NS1 function inh: -12.5%

What do the screens show for `CCOP(=O)(OCC)C(Nc1ccccc1)c1cc(OC)ccc1OC` (stereo unspecified)?
LmPK inh: -3.9%; Cycloheximide cs: -2.7; Shiga toxin inh: -1.6; FBPA Giardia inh: -1.9%; NS1 function inh: 0.7%

What do the screens show for `Nc1[nH]c(N=NC(=O)c2ccc(F)cc2)c2ccccc12`?
LmPK inh: -1.6%; Cycloheximide cs: 90.9*; Shiga toxin inh: 121.1*; FBPA Giardia inh: -8.2%; NS1 function inh: 25.3%

How did O=C(Nc1ccc(C(F)(F)F)cc1)c1ccc2ncsc2c1 do in these assays?
LmPK inh: 6.7%; Cycloheximide cs: 35.3*; Shiga toxin inh: 156.2*; FBPA Giardia inh: 2.4%; NS1 function inh: -1.3%
